Measured values taken from PubChem BioAssay.
Several values for one entry are separate records, joined by “and”; a condition that tells them apart may be missing. Equal entries are not always repeated. Activity calls are given as the source filed them.

Tests used:
Albumin (Bos taurus) = Albumin (Bos taurus) (UniProt P02769); assay: compounds binding labelled BSA control protein – biochemical, small-molecule microarray, Alexa647 label, 635/667 nm fluorescence, artefact control for SMM control protein annotation, profiling panel (AID 1118); settings: BSA-A647 binding, fluorescence 635 nm, higher = more signal;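 note: score merges 667 nm emission intensity and signal-to-noise per printed compound spot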
Albumin (Bos taurus), sequence (P02769 whole entry, looked up): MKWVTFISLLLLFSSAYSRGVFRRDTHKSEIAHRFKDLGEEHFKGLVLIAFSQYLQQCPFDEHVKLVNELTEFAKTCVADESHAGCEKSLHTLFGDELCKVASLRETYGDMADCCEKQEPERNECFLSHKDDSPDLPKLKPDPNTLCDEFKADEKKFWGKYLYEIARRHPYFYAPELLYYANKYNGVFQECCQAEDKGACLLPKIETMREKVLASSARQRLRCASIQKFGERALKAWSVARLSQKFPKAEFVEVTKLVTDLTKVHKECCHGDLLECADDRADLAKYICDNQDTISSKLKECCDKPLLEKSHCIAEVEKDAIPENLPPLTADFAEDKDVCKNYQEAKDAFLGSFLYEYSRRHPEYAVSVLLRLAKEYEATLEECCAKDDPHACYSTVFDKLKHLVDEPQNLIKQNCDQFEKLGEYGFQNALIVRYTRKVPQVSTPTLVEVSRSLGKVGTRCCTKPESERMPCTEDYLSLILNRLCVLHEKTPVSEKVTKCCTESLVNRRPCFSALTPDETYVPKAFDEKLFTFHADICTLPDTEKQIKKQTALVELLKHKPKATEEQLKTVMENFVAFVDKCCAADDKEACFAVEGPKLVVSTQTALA

[1] = probe aXIP binding to arrayed compounds – biochemical, NeuroSMM set, 635/667 nm fluorescence, primary screen (AID 1119); settings: small-molecule microarray, higher = more signal, called active from +8 up or from −8 down;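 note: probe is the protein aXip251-270 applied at 1 µg/mL to compound-printed slides; binding of probe to printed compounds measured as 667 nm fluorescence plus signal to noise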
[2] = probe aNOTCH3 binding on compound microarray – biochemical, small-molecule microarray, 635/667 nm fluorescence, primary screen (AID 1120); settings: higher = more signal;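 note: probe is a biotin-tagged antibody raised against NOTCH3 rather than NOTCH3 protein; score merges spot fluorescence near 667 nm with spot signal to noise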
[3] = probe aNOTCH2 binding on compound microarray – biochemical, small-molecule microarray, 635/667 nm fluorescence, primary screen (AID 1121); settings: higher = more signal;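 note: score merges feature fluorescence read at 667 nm with its signal to noise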
[4] = molecular target: Carbonic anhydrase 2 (Homo sapiens) (UniProt P00918); assay: compounds binding carbonic anhydrase 2 – biochemical, small-molecule microarray, Alexa647-labelled CAII, profiling panel (AID 1122); settings: CAII-A647 binding fluorescence, higher = more signal
[5] = COS7 lysate on small-molecule microarray, probe aHis, 635 nm (AID 1123); settings: COS7 cell lysate, fluorescence, higher = more signal;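 note: z-score combines 667nm fluorescence intensity with signal-to-noise per printed compound spot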
[6] = probe aLAP1 signal on lysate-treated microarray – cell lysate, small-molecule microarray, COS7 lysate, primary screen (AID 1124); settings: probe aLAP1, fluorescence, higher = more signal;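 note: lysate comes from COS7 cells expressing LAP1 and is applied at 0.3 µg/mL; score merges spot fluorescence near 667 nm with signal-to-noise over triplicate slides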
Sam68 (KHDRBS1) = assay: compounds binding KHDRBS1 protein – biochemical, small-molecule microarray, 635 nm fluorescence, primary screen (AID 1125); settings: higher = more signal;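 note: score merges 667 nm channel intensity with signal to noise over triplicate slides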
[7] = system: Chordin-like protein 2 (CHRDL2); assay: compounds binding chordin-like 2 – biochemical, small-molecule microarray, 635 nm fluorescence, primary screen (AID 1126); settings: fluorescence 635 nm, higher = more signal;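 note: printed compound slides probed with Chrdl2 protein at 4 µg/mL for 1 h at 4 C; score merges 667 nm emission intensity with signal to noise over three replicate slides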
[8] = molecular target: Concanavalin-A (Canavalia ensiformis) (UniProt P02866); assay: compounds binding concanavalin A lectin – biochemical, small-molecule microarray, Alexa647 label, 635 nm, artefact control for SMM control protein annotation, primary screen (AID 1127); settings: ConA-A647 binding fluorescence, higher = more signal;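 note: z combines 667 nm emission intensity with signal-to-noise across three replicate slides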
Concanavalin-A (Canavalia ensiformis), sequence (P02866 whole entry, looked up): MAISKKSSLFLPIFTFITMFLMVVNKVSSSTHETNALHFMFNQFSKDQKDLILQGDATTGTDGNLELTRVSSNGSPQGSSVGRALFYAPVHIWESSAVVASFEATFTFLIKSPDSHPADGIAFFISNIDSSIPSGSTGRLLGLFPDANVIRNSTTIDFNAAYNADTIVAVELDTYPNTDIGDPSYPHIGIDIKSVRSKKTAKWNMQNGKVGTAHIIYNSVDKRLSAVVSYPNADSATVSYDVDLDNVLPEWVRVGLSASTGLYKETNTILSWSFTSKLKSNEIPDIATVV

[9] = compounds binding Alexa647 anti-His antibody – biochemical, small-molecule microarray, 635 nm fluorescence, artefact control for SMM control protein annotation, primary screen (AID 1128); settings: higher = more signal;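 note: score merges feature fluorescence with signal-to-noise for each printed compound spot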
[10] = system: Human papillomavirus type 1a E7 protein (residues 1-88); assay: HPV1a E7 small-molecule binders, primary screen, biochemical, small-molecule microarray, residues 1-88, 635 nm (AID 1129); settings: small-molecule microarray binding, fluorescence 635 nm; higher = more signal
[11] = molecular target: Focal adhesion kinase 1 (Homo sapiens) (UniProt Q05397); assay: PTK2 protein binding on printed compound slides – biochemical, small-molecule microarray, 635/667 nm fluorescence, BSA, DTT, primary screen (AID 1130); settings: 635 nm fluorescence, higher = more signal;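 note: composite of spot emission at 667 nm and signal to noise over triplicate slides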
Focal adhesion kinase 1 (Homo sapiens), sequence (Q05397 whole entry, looked up): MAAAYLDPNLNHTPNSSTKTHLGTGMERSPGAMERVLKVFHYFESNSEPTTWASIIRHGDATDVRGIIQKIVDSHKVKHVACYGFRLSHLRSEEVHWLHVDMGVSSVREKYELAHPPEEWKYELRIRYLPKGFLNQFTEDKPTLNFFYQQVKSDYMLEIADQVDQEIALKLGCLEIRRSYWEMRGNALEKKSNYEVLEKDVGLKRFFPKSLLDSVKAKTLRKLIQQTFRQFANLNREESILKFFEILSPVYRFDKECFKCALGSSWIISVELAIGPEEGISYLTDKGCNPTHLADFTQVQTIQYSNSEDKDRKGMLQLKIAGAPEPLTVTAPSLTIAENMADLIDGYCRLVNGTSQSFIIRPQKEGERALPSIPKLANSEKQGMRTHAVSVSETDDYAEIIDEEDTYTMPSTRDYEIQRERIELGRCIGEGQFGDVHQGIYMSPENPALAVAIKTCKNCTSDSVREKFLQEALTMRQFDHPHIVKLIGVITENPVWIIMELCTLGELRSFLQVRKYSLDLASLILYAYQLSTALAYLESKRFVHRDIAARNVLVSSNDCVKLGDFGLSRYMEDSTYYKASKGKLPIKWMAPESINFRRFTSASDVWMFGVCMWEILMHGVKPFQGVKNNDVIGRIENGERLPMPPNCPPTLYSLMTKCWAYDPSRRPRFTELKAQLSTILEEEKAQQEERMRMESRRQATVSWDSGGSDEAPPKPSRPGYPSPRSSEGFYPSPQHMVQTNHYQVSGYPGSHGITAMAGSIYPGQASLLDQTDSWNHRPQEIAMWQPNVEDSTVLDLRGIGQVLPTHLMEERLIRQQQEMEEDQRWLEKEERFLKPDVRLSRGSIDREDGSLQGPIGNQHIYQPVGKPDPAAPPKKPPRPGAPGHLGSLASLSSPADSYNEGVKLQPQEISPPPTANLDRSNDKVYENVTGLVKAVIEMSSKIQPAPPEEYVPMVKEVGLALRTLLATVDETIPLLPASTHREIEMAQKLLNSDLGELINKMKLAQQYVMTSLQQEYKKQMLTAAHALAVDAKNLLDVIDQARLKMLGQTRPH

[12] = system: Fibrinogen (Alexa647-labelled); assay: Alexa647-fibrinogen binding to printed small molecules – biochemical, small-molecule microarray, 635/667 nm fluorescence, artefact control for SMM control-protein annotation, profiling panel (AID 1131); settings: fibrinogen-A647 binding fluorescence, higher = more signal;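 note: z-score merges 667 nm fluorescence with per-spot signal-to-noise over triplicate slides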
[13] = molecular target: Follistatin (Homo sapiens) (UniProt P19883); assay: FST protein binding to printed compounds – biochemical, small-molecule microarray, 635/667 nm fluorescence, primary screen (AID 1132); settings: 635 nm fluorescence, higher = more signal
Follistatin (Homo sapiens), sequence (P19883 whole entry, looked up): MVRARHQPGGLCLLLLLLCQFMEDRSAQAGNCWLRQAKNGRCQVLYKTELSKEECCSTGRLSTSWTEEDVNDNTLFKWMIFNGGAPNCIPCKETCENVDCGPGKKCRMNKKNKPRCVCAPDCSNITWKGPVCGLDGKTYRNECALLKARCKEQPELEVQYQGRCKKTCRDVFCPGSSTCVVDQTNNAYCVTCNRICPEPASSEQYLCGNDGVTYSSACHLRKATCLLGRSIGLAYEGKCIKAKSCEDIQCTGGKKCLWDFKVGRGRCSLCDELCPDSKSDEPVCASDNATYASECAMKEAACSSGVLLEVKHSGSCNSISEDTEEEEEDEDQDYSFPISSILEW

[14] = molecular target: Fibroblast growth factor 2 (Homo sapiens) (UniProt P09038); assay: basic fibroblast growth factor binding to printed compounds – biochemical, small-molecule microarray, 635/667 nm fluorescence, primary screen (AID 1133); settings: FGF2, fluorescence 635/667, higher = more signal
Fibroblast growth factor 2 (Homo sapiens), sequence (P09038 whole entry, looked up): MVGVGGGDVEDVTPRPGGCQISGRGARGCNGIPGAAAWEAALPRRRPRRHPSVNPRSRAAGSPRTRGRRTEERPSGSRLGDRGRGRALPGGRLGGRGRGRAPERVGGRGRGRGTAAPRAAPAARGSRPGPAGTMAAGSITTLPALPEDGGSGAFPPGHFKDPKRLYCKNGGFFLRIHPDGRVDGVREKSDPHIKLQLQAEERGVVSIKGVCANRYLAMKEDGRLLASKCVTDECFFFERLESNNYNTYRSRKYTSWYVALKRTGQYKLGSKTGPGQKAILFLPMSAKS

[15] = JC-1 mitochondrial potential readout, lung cancer cells – cell-based, A549, JC-1 fluorescence, basal, 24 h, 100 nL, profiling panel (AID 1138); settings: higher = more signal;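 note: A549 lung adenocarcinoma cells under basal conditions with no added stimulus; test concentration not given here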
Lefty1 = Lefty1 protein binding to printed compounds – biochemical, small-molecule microarray, 635/667 nm fluorescence, primary screen (AID 1139); settings: fluorescence 635/667, higher = more signal
[16] = system: wheat germ agglutinin (Triticum aestivum), Alexa647-labelled; assay: Alexa647-WGA lectin binding to printed small molecules – biochemical, small-molecule microarray, 635/667 nm fluorescence, artefact control for SMM control-protein annotation, profiling panel (AID 1140); settings: WGA-A647 binding, 635 nm fluorescence, higher = more signal;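 note: score merges 667 nm feature emission with signal to noise over triplicate slides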
[17] = molecular target: Luciferin 4-monooxygenase (Photinus pyralis) (UniProt P08659); assay: inhibition of purified Photinus pyralis luciferase – biochemical, luminescence, purified enzyme, 2006 set, primary screen (AID 1141); settings: purified firefly luciferase, SteadyGlo luminescence, 30 min; higher = more signal, called active from +8 up or from −8 down;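 note: cell-free assay with purified firefly luciferase at 100 ng per well in PBS; test concentration not given here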
Luciferin 4-monooxygenase (Photinus pyralis), sequence (P08659 whole entry, looked up): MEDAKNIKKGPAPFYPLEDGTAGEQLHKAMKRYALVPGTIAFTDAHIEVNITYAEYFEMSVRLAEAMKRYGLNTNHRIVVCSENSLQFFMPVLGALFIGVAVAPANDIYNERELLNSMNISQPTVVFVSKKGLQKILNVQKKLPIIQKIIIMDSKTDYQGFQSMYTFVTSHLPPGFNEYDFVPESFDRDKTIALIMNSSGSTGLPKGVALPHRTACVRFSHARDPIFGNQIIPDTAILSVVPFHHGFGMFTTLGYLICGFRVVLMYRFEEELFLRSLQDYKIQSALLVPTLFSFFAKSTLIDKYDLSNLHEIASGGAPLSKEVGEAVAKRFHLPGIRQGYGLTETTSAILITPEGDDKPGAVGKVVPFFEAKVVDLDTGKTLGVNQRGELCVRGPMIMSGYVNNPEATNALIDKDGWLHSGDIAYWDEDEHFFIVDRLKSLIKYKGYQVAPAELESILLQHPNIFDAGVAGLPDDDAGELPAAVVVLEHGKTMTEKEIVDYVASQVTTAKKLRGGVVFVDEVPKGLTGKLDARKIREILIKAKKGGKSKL

Row | SMILES | composite z-score (Albumin (Bos taurus)) | composite Z-score [1] | composite z-score [2] | composite z-score [3] | composite z-score [4] | composite z-score [5] | composite z-score [6] | composite z-score (Sam68 (KHDRBS1)) | composite z-score [7] | composite z-score [8] | composite z-score [9] | composite z-score [10] | composite z-score [11] | composite z-score [12] | composite z-score [13] | composite z-score [14] | z-score [15] | composite z-score (Lefty1) | composite z-score [16] | z-score [17]
1 | COC(=O)C1=C(C)N(Cc2ccccc2)C2=C3C(=O)CCC[C@@H]3[C@@](O)(C(=O)OC)C(=O)N2[C@@H]1c1ccccc1 | 0.0476 and 0.354 | -0.0521 (inactive) and -0.191 (inactive) | -0.0077 and 0.178 | -0.125 and -0.114 | 0.362 and 0.0465 | 0.0949 and 0.111 | -0.0012 and 0.0654 | 0.368 and -0.0561 | 0.674 and 0.24 | 0.596 and -0.917 | 0.043 and -0.496 | 0.501 and 0.0093 | -0.12 and 0.177 | 0.335 and -1.14 | 0.584 and 0.158 | 0.997 and 0.581 | 1.22 and 0.728 | 0.573 and 0.217 | 0.121 and -1.1 | -1.29 (inactive) and -1.47 (inactive)
2 | C=C[C@H](C)[C@H](O)c1ccc(O)c2ccccc12 | -0.401 and 0.473 | 0.0296 (inactive) and -0.906 (inactive) | -0.36 and -0.229 | -0.109 and -0.114 | 0.137 and 0.349 | -0.0769 and 0.283 | -0.055 and -0.15 | -0.512 and -0.791 | -0.14 and -0.152 | -1.05 and -0.559 | 2.31 and -0.782 | -0.402 and -0.622 | -0.0703 and -0.493 | -0.22 and -0.58 | 0.0456 and 0.32 | -0.671 and 1.31 | -0.145 and 1.39 | -0.494 and 0.152 | -0.0985 and -0.45 | -1 (inactive) and -2.28 (inactive)
3 | C=CCN(CCCCC)C(=O)C1N(c2c(Cl)cccc2CO)C(=O)C2C(C(=O)O)C3C=CC21O3 (stereo not given) | -1.16 and -0.735 | -0.823 (inactive) and 0.131 (inactive) | -0.508 and -0.548 | -0.245 and -0.184 | 0.846 and 0.315 | -0.115 and -0.621 | -0.0989 and -0.178 | -0.331 and -0.297 | -2.24 and -2.28 | -1.5 and -0.938 | -1.91 and -0.805 | -0.751 and -1.1 | -0.845 and -0.37 | -1.41 and -1.31 | -2.55 and -0.968 | -2.42 and -2.09 | -1.02 and -0.472 | -1.6 and -1.98 | -2.05 and -1.28 | 0.975 (inactive) and 0.308 (inactive)
4 | CCOC(=O)NN=C1C[C@@H](O)[C@@H](O)[C@@H]2[C@@H]3C(=O)N(Cc4ccc5c(c4)OCO5)C(=O)[C@@H]3CC[C@@H]12 | 0.397 | 0.221 (inactive) | -0.141 | -0.0349 | -0.158 | 0.257 | -0.377 | 0.789 | 0.171 | 0.837 | 0.0648 | 0.449 | -0.0156 | 0.669 | 0.0164 | 0.197 | 1.06 | 0.225 | 0.626 | 0.556 (inactive)
5 | C=CCN(C(=O)C(c1cccs1)N(C(=O)/C=C\C(=O)O)c1c(Cl)cccc1CO)C(C)(C)C (stereo not given) | -0.693 and -0.455 | 0.0333 (inactive) and 0.242 (inactive) | -0.538 and -0.562 | -0.125 and -0.182 | 0.884 and 0.936 | -0.625 and -0.42 | -0.766 and -0.131 | -1.95 and -0.769 | -2.35 and -3.64 | -1.12 and -0.782 | 0.28 and -0.668 | -1.4 and -1.02 | -0.513 and -0.619 | -2.69 and -1.15 | -1.48 and -1.81 | -2.01 and -2.33 | 0.674 and 0.368 | -1.96 and -2.54 | -0.543 and -1 | -0.242 (inactive) and -0.42 (inactive)
6 | C=CCN(C(=O)C(c1cccs1)N(C(=O)/C=C\C(=O)O)c1ccc(CCO)cc1)c1ccc(OC)cc1 (stereo not given) | 0.254 and -1.1 | -0.16 (inactive) and -0.902 (inactive) | -0.299 and -0.451 | -0.164 and -0.19 | 0.89 and -0.733 | -0.416 and -1.29 | -1.17 and 0.112 | -1.79 and -2.22 | -1.65 and -3.12 | -1.33 and -2.24 | 0.502 and -2.51 | -0.979 and -1.34 | 0.32 and -0.445 | -1.36 and -2.21 | -1.14 and -3.18 | -2.42 and -2 | 0.413 and 1.3 | -0.91 and -2.42 | -0.4 and -0.894 | -1.62 (inactive) and -1.01 (inactive)
7 | C=CCN(CCCC)C(=O)C1N(c2ccc(CCO)cc2)C(=O)C2C(C(=O)O)C3C=CC21O3 (stereo not given) | -0.196 and -1.75 | -0.708 (inactive) and -0.319 (inactive) | -0.454 and -0.477 | 0.0039 and -0.14 | 0.809 and 0.91 | 0.253 | -1.05 and -0.525 | -1.48 and -0.741 | -3.26 and -3.79 | -1.74 and -2.64 | -1.5 and -1.42 | -1.48 and -1.18 | -1.03 and 0.339 | -1.01 and -2.98 | -0.852 and -2.67 | -0.893 and -2.56 | -0.898 and -0.353 | -1.39 and -3.01 | 0.0666 and -1.56 | 1.5 (inactive) and -1.51 (inactive)
8 | C[N+](C)(C)CCCCNC(=O)[C@H]1C[C@H]2C(=O)N[C@@H](CCCC[N+](C)(C)C)C(=O)N2[C@H]1c1cccc(OCCO)c1 | -0.741 and -0.3 | 2.4 (inactive) and 1.3 (inactive) | 0.0533 and 0.245 | -0.0974 and -0.131 | 0.851 and 0.463 | 1.38 and 1.49 | 0.848 and 0.953 | 0.25 and 1.32 | 1.17 and 1.53 | 0.744 and 1.05 | 1.98 and 1.03 | -0.166 and 0.848 | -0.389 and -0.117 | -0.816 and -0.179 | 1.49 and 1.53 | 1.93 and 1.73 | -0.59 and -0.114 | 1.75 and 1.59 | -1.07 and 1.04 | 0.254 (inactive) and 0.0887 (inactive)
9 | COC(=O)C1=C(C)N(Cc2ccccc2)[C@]23O[C@](C(=O)OC)(C(=O)N2[C@@H]1c1ccccc1)[C@@H](c1ccccc1)[C@@H]3C(=O)c1ccccc1 | 0.711 and -0.334 | -0.0461 (inactive) and 0.0162 (inactive) | -0.0111 and -0.0048 | -0.119 and -0.0974 | 0.179 and 0.178 | 0.49 and 0.258 | 0.315 and -0.144 | 0.661 and -0.776 | 0.189 and 0.843 | 0.675 and 0.142 | -0.148 and -0.112 | 0.771 and 0.0338 | -0.0865 and -0.11 | 0.502 and -0.435 | -0.0105 and 0.958 | 0.416 and 0.847 | 0.914 and 0.835 | 0.0005 and 0.36 | 0.516 and -0.17 | -0.917 (inactive) and -0.717 (inactive)
10 | CON(C)C(=O)c1nnc2c3ccccc3n(S(=O)(=O)c3ccc(C)cc3)c2n1 | 0.622 and 0.0016 | 0.891 (inactive) and 0.79 (inactive) | -0.0111 and 0.211 | -0.104 and -0.109 | 0.393 and 0.481 | 0.19 and 1 | 0.101 and 0.208 | 0.41 and 1.3 | 0.828 and 0.553 | 1.1 and 1.14 | 0.397 and 0.647 | 0.836 and 1.11 | 0.323 and 0.0633 | 0.88 and 0.578 | 0.229 and 0.552 | 0.43 and 1.31 | 0.551 and 0.105 | 0.273 and 0.757 | 0.184 and 0.328 | -0.251 (inactive) and -0.0743 (inactive)
